Results on five molecules are retold here after PubChem BioAssay.

Activity calls are given as the source filed them.

The target of assay [1] is Albumin (Bos taurus) (UniProt P02769). The assay is described as follows: bovine serum albumin binders on microarray, profiling panel, artefact control for SMM control protein annotation, biochemical, small-molecule microarray, Alexa647 label, 635/667 nm fluorescence (AID 1118).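 Also: score merges 667 nm emission intensity and signal-to-noise per printed compound spot.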 The following applies: BSA-A647 binding, fluorescence 635 nm, higher = more signal.
Sequence of Albumin (Bos taurus) (P02769 whole entry, looked up): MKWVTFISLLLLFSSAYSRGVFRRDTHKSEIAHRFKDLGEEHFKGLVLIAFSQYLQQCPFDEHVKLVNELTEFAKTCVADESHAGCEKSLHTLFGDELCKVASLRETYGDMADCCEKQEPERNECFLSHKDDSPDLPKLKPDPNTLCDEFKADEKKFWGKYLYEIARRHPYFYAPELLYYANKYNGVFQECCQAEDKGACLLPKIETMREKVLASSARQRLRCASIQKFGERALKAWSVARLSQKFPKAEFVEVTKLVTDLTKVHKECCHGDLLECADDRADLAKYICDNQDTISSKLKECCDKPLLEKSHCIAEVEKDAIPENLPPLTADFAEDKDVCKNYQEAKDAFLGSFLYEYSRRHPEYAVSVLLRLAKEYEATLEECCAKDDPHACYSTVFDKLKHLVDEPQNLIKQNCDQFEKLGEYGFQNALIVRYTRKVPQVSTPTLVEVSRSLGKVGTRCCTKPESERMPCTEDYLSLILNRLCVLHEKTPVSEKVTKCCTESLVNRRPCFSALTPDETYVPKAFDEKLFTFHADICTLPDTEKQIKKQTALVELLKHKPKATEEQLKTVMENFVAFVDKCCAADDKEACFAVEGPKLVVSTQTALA
A short description of assay [2]: small-molecule microarray binders of probe aXIP, primary screen, biochemical, NeuroSMM set, 635/667 nm fluorescence (AID 1119).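 Also: probe is the protein aXip251-270 applied at 1 µg/mL to compound-printed slides; binding of probe to printed compounds measured as 667 nm fluorescence plus signal to noise.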 The following applies: higher = more signal, called active from +8 up or from −8 down.
The nature of assay [3]: small-molecule binders of probe aNOTCH3, primary screen, biochemical, small-molecule microarray, 635/667 nm fluorescence (AID 1120).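 Also: probe is a biotin-tagged antibody raised against NOTCH3 rather than NOTCH3 protein; score merges spot fluorescence near 667 nm with spot signal to noise.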 Particulars: higher = more signal.
The nature of assay [4]: small-molecule binders of probe aNOTCH2, primary screen, biochemical, small-molecule microarray, 635/667 nm fluorescence (AID 1121).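 Also: score merges feature fluorescence read at 667 nm with its signal to noise.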 The following applies: higher = more signal.
Assay [5] concerns the target Carbonic anhydrase 2 (Homo sapiens) (UniProt P00918). In words: CAII small-molecule binders, profiling panel, biochemical, small-molecule microarray, Alexa647-labelled CAII (AID 1122). The following applies: CAII-A647 binding fluorescence, higher = more signal.
The nature of assay [6]: COS7 lysate on small-molecule microarray, probe aHis, 635 nm (AID 1123).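 Also: z-score combines 667nm fluorescence intensity with signal-to-noise per printed compound spot.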 Particulars: COS7 cell lysate, fluorescence, higher = more signal.
The nature of assay [7]: compound binding in COS7 lysate, probe aLAP1, primary screen, cell lysate, small-molecule microarray (AID 1124).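 Also: lysate comes from COS7 cells expressing LAP1 and is applied at 0.3 µg/mL; score merges spot fluorescence near 667 nm with signal-to-noise over triplicate slides.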 The following applies: probe aLAP1, fluorescence, higher = more signal.
For assay [8], the system named is Sam68 (KHDRBS1). In words: Sam68 small-molecule binders, primary screen, biochemical, small-molecule microarray, 635 nm fluorescence (AID 1125).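 Also: score merges 667 nm channel intensity with signal to noise over triplicate slides.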 Particulars: small-molecule microarray binding, higher = more signal.
Assay [9] concerns Chordin-like protein 2 (CHRDL2). In words: CHRDL2 small-molecule binders, primary screen, biochemical, small-molecule microarray, 635 nm fluorescence (AID 1126).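 Also: printed compound slides probed with Chrdl2 protein at 4 µg/mL for 1 h at 4 C; score merges 667 nm emission intensity with signal to noise over three replicate slides.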 The following applies: small-molecule microarray binding, fluorescence 635 nm; higher = more signal.
Assay [10] deals with Concanavalin-A (Canavalia ensiformis) (UniProt P02866). In words: ConA small-molecule binders, primary screen, artefact control for SMM control protein annotation, biochemical, small-molecule microarray, Alexa647 label, 635 nm (AID 1127).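 Also: z combines 667 nm emission intensity with signal-to-noise across three replicate slides.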 Particulars: ConA-A647 binding fluorescence, higher = more signal.
Sequence of Concanavalin-A (Canavalia ensiformis) (P02866 whole entry, looked up): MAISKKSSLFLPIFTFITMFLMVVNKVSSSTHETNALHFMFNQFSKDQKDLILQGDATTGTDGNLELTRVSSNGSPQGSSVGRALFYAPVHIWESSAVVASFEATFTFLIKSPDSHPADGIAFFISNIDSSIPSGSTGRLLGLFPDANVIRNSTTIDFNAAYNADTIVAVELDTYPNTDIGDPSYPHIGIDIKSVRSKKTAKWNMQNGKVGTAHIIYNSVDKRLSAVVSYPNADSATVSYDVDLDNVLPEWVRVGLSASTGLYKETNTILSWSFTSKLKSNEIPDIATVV
Assay [11] in a line: anti-His antibody binders, primary screen, artefact control for SMM control protein annotation, biochemical, small-molecule microarray, 635 nm fluorescence (AID 1128).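 Also: score merges feature fluorescence with signal-to-noise for each printed compound spot.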 Particulars: anti-His Alexa647 antibody binding, higher = more signal.
In assay [12] the test system is Human papillomavirus type 1a E7 protein (residues 1-88). The assay is described as follows: HPV1a E7 small-molecule binders, primary screen, biochemical, small-molecule microarray, residues 1-88, 635 nm (AID 1129). The following applies: small-molecule microarray binding, fluorescence 635 nm; higher = more signal.
The target in assay [13] is Focal adhesion kinase 1 (Homo sapiens) (UniProt Q05397). In words: small-molecule microarray binders of FAK, primary screen, biochemical, 635/667 nm fluorescence, BSA, DTT (AID 1130).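 Also: composite of spot emission at 667 nm and signal to noise over triplicate slides.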 Particulars: PTK2 binding, 635 nm fluorescence, higher = more signal.
Sequence of Focal adhesion kinase 1 (Homo sapiens) (Q05397 whole entry, looked up): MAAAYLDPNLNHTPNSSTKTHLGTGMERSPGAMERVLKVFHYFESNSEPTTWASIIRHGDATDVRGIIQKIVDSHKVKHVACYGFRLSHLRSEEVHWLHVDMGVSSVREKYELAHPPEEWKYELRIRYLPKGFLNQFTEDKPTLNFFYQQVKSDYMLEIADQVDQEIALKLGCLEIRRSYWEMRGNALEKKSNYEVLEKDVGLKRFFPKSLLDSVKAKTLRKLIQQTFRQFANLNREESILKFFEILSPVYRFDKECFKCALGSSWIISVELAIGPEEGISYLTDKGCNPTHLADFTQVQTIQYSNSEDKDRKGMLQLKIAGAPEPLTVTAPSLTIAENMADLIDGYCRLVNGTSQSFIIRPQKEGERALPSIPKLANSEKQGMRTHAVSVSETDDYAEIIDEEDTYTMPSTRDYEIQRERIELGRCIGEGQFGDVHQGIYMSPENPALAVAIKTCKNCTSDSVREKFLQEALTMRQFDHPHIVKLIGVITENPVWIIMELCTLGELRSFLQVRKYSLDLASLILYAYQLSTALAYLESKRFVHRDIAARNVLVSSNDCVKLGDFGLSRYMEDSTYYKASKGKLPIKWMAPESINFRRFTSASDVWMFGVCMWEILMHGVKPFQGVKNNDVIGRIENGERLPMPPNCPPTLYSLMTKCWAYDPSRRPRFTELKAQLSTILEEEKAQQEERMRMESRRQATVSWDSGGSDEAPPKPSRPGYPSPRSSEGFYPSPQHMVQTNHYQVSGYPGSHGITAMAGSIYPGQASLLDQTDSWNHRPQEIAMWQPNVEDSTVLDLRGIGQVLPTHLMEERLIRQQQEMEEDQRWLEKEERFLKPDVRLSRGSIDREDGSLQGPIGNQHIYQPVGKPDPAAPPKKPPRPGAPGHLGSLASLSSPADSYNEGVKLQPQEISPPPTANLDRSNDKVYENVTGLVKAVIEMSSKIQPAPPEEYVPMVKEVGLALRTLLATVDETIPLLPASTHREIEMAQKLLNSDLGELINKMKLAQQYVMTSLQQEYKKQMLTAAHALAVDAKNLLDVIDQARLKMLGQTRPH
Assay [14] has as its system Fibrinogen (Alexa647-labelled). The assay is described as follows: fibrinogen binders on compound microarrays, profiling panel, artefact control for SMM control-protein annotation, biochemical, small-molecule microarray, 635/667 nm fluorescence (AID 1131).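 Also: z-score merges 667 nm fluorescence with per-spot signal-to-noise over triplicate slides.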 The following applies: fibrinogen-A647 binding fluorescence, higher = more signal.
Assay [15] concerns the target Follistatin (Homo sapiens) (UniProt P19883). The assay is described as follows: follistatin binders on small-molecule microarrays, primary screen, biochemical, small-molecule microarray, 635/667 nm fluorescence (AID 1132). Particulars: FST binding, 635 nm fluorescence, higher = more signal.
In assay [16] the target is Fibroblast growth factor 2 (Homo sapiens) (UniProt P09038). The assay is described as follows: FGF2 binders on small-molecule microarrays, primary screen, biochemical, small-molecule microarray, 635/667 nm fluorescence (AID 1133). The following applies: small-molecule microarray binding, FGF2, fluorescence 635/667; higher = more signal.
Sequence of Fibroblast growth factor 2 (Homo sapiens) (P09038 whole entry, looked up): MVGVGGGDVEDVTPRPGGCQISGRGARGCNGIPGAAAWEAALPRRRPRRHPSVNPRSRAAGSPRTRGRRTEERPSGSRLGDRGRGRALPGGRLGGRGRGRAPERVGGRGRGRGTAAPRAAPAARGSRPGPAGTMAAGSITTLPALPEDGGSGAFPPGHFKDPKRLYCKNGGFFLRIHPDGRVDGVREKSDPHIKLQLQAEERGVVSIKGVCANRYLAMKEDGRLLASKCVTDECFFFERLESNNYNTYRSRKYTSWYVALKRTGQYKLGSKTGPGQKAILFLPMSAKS
The nature of assay [17]: mitochondrial membrane potential change in A549 cells, profiling panel, cell-based, JC-1 fluorescence, basal, 24 h, 100 nL (AID 1138).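 Also: A549 lung adenocarcinoma cells under basal conditions with no added stimulus; test concentration not given here.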 Particulars: higher = more signal.
In assay [18] the test system is Lefty1. In words: Lefty1 binders on small-molecule microarrays, primary screen, biochemical, small-molecule microarray, 635/667 nm fluorescence (AID 1139). Particulars: small-molecule microarray binding, fluorescence 635/667; higher = more signal.
The test system of assay [19] is wheat germ agglutinin (Triticum aestivum), Alexa647-labelled. The assay is described as follows: wheat germ agglutinin binders on compound microarrays, profiling panel, artefact control for SMM control-protein annotation, biochemical, small-molecule microarray, 635/667 nm fluorescence (AID 1140).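 Also: score merges 667 nm feature emission with signal to noise over triplicate slides.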 Particulars: WGA-A647 binding, 635 nm fluorescence, higher = more signal.

The target in assay [20] is Luciferin 4-monooxygenase (Photinus pyralis) (UniProt P08659). In words: firefly luciferase enzyme inhibitors, primary screen, biochemical, luminescence, purified enzyme, 2006 set (AID 1141).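 Also: cell-free assay with purified firefly luciferase at 100 ng per well in PBS; test concentration not given here.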 Particulars: SteadyGlo luminescence, 30 min, higher = more signal, called active from +8 up or from −8 down.
Sequence of Luciferin 4-monooxygenase (Photinus pyralis) (P08659 whole entry, looked up): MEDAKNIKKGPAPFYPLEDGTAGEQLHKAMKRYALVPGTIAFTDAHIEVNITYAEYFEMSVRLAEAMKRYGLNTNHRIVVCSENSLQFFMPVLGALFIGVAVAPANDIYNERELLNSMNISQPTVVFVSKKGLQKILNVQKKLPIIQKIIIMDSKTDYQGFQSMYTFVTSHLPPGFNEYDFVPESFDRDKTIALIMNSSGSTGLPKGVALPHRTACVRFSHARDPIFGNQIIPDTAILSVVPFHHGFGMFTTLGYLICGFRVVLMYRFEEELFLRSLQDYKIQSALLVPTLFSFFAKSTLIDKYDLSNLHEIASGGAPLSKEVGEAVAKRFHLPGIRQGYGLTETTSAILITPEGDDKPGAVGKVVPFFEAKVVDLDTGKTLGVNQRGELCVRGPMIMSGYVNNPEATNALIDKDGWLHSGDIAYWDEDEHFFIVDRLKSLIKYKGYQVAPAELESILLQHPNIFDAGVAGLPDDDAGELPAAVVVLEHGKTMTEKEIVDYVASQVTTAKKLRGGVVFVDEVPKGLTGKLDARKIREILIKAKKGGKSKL

Sequence of Follistatin (Homo sapiens) (P19883 whole entry, looked up): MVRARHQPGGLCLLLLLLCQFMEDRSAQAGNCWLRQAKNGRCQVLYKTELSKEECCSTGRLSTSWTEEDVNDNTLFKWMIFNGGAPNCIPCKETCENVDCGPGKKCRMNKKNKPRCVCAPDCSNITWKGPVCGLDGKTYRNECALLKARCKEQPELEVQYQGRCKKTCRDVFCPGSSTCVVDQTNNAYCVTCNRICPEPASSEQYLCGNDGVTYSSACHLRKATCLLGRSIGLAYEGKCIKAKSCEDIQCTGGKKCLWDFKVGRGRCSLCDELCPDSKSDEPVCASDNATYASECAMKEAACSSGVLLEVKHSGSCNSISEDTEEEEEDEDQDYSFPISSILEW

For `Cc1ccc(F)cc1S(=O)(=O)N[C@@H]1CCN(Cc2ccc(Br)cc2)C1`, the composite z-score is 0.694 in [1]; 0.122 in [3]; -0.0424 in assay [4]; 0.276 in assay [5]; -0.593 in assay [6]; -0.386 in assay [7]. Further, the composite z-score is -0.811 in assay [8]; 0.743 in assay [9]; -0.862 in assay [10]; -0.325 in assay [11]; -0.464 in assay [12]; -0.408 in assay [13]. The composite z-score was determined as 0.79 in [14]; 0.639 in assay [15]; 0.677 in assay [16]; 0.983 in assay [18]; 0.124 in assay [19]. For the same molecule, the composite Z-score in assay [2] is -0.388 (inactive). The z-score in [17] is 1.47; in assay [20], -0.457 (inactive).
With `CC(C)N1CC=CC23O[C@@H]4C=CCCOC(=O)C4[C@H]2C(=O)N(CCCO)[C@@H]3C1=O` (stereo not given in full), the composite z-score in [1] is -0.682; in assay [3], -0.112; in assay [4], -0.0995; in assay [5], 0.734; in assay [6] it was -0.192; in [7] it was 0.303. Moreover, the composite z-score in assay [8] is 0.334; in [9] it was -0.347; in assay [10], -0.0639; in assay [11], 0.939; in assay [12] it was -0.0707; in assay [13], 0.248. Further, the composite z-score in assay [14] is -1.09; in [15], -0.0801; in assay [16] it was -0.565; in assay [18], -0.0004; in assay [19], -0.467. The composite Z-score in assay [2] was -0.472 (inactive). Further, the z-score was -1.31 in assay [17] and 0.0763 (inactive) in assay [20].
Turning to `COC(=O)C1=CC(CCCO)=CC(c2cccs2)N(C)C=C1C(=O)OC` (stereo not given), the composite z-score is 0.445 in [1]; -0.0879 in assay [3]; -0.115 in assay [4]; 0.869 in assay [5]; 1.17 in [6]; -0.371 in assay [7]. Besides, the composite z-score in assay [8] is -0.213; in [9], -0.44; in assay [10], 0.34; in assay [11], 0.15; in [12], -0.5; in [13], 0.143. The composite z-score is -0.198 in assay [14]; -0.344 in [15]; -0.498 in assay [16]; -0.307 in assay [18]; 0.507 in [19]. In addition, the composite Z-score in [2] was 0.156 (inactive). In addition, the z-score is 0.0963 in assay [17] and -0.674 (inactive) in [20].
Regarding `COC(=O)[C@@]1(Cc2ccc(F)cc2)[C@H]2c3cc(C(=O)N(C)C)n(Cc4ccc(OC(F)(F)F)cc4)c3C[C@H]2CN1C(=O)c1ccccc1`, the composite z-score in [1] was 0.239; in assay [3], 0.11; in assay [4], -0.078; in assay [5] it was 0.0217; in assay [6] it was 0.398; in [7] it was 0.0642. Besides, the composite z-score is -0.0367 in assay [8]; -0.0356 in assay [9]; 0.296 in assay [10]; 0.348 in assay [11]; 0.626 in assay [12]; 0.0291 in [13]. In addition, the composite z-score in assay [14] is 0.572; in assay [15], 0.216; in [16], 0.016; in assay [18] it was -0.182; in assay [19], 0.341. For the same molecule, the composite Z-score in assay [2] was -0.249 (inactive). Further, the z-score in assay [17] was 0.561; in assay [20], 1.6 (inactive).
Consider `CN(C)C(=O)[C@]1(CCC(=O)OC(C)(C)C)N=C(c2ccc(OCCCO)cc2)O[C@@H]1c1ccccc1CN=[N+]=[N-]`, for which the composite z-score in assay [1] is 1.01; in assay [3], 0.0749; in [4], -0.0037; in assay [5], 0.673; in assay [6], 3.17; in assay [7], 1.15. In addition, the composite z-score is 1.34 in [8]; -1.24 in assay [9]; 1.12 in assay [10]; 1.31 in assay [11]; 1.21 in assay [12]; 0.706 in assay [13]. The composite z-score in assay [14] is 0.961; in [15], 1.25; in [16], -0.0399; in assay [18] it was 0.0183; in assay [19] it was 1.42. The composite Z-score in [2] is -0.579 (inactive). The z-score was 1.03 in [17] and -0.703 (inactive) in assay [20].
